# Test results taken from the supplement of paper PMC4466140.
# B1: unnamed (peptide)
# chain: RTIRKLPLMSLSEYF
# B2: unnamed (peptide)
# chain: PAPPPPPRASRPTPN
# How the values were obtained:
# Test in all cases: SPOT peptide array binding signal intensity (averaged, normalized) (arbitrary units (background-subtracted, floor 0; scale differs between SH3 domains)); higher = stronger binding of the SH3 domain to the peptide
# CaNbp2 = molecular target: CaNbp2
# How it was run: (§1)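 GST-fused SH3 domains from four yeast species were expressed in E. coli BL21(DE3), purified on glutathione Sepharose and incubated at 10 μg/ml overnight at 4°C in TBS-based blocking buffer on cellulose membranes carrying synthetic 15-mer peptides, with cysteines replaced by serines. Bound protein was detected with anti-GST antibody, an HRP anti-mouse secondary and luminol, then imaged and quantified with Genespotter. Binding signal is the normalized, background-subtracted spot intensity averaged over replicates, in arbitrary units that differ between domains.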
# CaRvs167 = molecular target: CaRvs167
# How it was run: as §1
# CaRvs167-3 = molecular target: CaRvs167-3
# How it was run: as §1
# CaSho1 = molecular target: CaSho1
# How it was run: as §1
# CaSla1-D1-D2 = molecular target: CaSla1-D1-D2
# How it was run: as §1
# CaSla1-D3 = molecular target: CaSla1-D3
# How it was run: as §1
# ScAbp1 = molecular target: ScAbp1
# How it was run: as §1
# ScBbc1 = molecular target: ScBbc1
# How it was run: as §1
# ScBem1-D1 = molecular target: ScBem1-D1
# How it was run: as §1
# ScBzz1-D1 = molecular target: ScBzz1-D1
# How it was run: as §1
# ScBzz1-D2 = molecular target: ScBzz1-D2
# How it was run: as §1
# ScCyk3 = molecular target: ScCyk3
# How it was run: as §1
# ScFus1 = molecular target: ScFus1
# How it was run: as §1
# ScHof1 = molecular target: ScHof1
# How it was run: as §1
# ScHse1 = molecular target: ScHse1
# How it was run: as §1
# ScLsb1 = molecular target: ScLsb1
# How it was run: as §1
# ScLsb2 = molecular target: ScLsb2
# How it was run: as §1
# ScLsb3 = molecular target: ScLsb3
# How it was run: as §1
# ScLsb4 = molecular target: ScLsb4
# How it was run: as §1
# ScMyo3 = molecular target: ScMyo3
# How it was run: as §1
# ScMyo5 = molecular target: ScMyo5
# How it was run: as §1
# ScNbp2 = molecular target: ScNbp2
# How it was run: as §1
# ScPex13 = molecular target: ScPex13
# How it was run: as §1
# ScRvs167 = molecular target: ScRvs167
# How it was run: as §1
# ScSho1 = molecular target: ScSho1
# How it was run: as §1
# ScSla1-D1-D2 = molecular target: ScSla1-D1-D2
# How it was run: as §1
# ScSla1-D3 = molecular target: ScSla1-D3
# How it was run: as §1
# SpAbp1-D1 = molecular target: SpAbp1-D1
# How it was run: as §1
# SpBbc1 = molecular target: SpBbc1
# How it was run: as §1
# SpBzz1-D1 = molecular target: SpBzz1-D1
# How it was run: as §1
# SpBzz1-D2 = molecular target: SpBzz1-D2
# How it was run: as §1
# SpCyk3 = molecular target: SpCyk3
# How it was run: as §1
# SpHof1 = molecular target: SpHof1
# How it was run: as §1
# SpHof1-2 = molecular target: SpHof1-2
# How it was run: as §1
# SpHof1-3 = molecular target: SpHof1-3
# How it was run: as §1
# SpHse1 = molecular target: SpHse1
# How it was run: as §1
# SpLsb1 = molecular target: SpLsb1
# How it was run: as §1
# SpLsb4 = molecular target: SpLsb4
# How it was run: as §1
# SpMyo1 = molecular target: SpMyo1
# How it was run: as §1
# SpNbp2 = molecular target: SpNbp2
# How it was run: as §1
# SpPex13 = molecular target: SpPex13
# How it was run: as §1
# SpRvs167 = molecular target: SpRvs167
# How it was run: as §1
# SpSla1-D1-D2 = molecular target: SpSla1-D1-D2
# How it was run: as §1
# SpSla1-D3 = molecular target: SpSla1-D3
# How it was run: as §1
# AgAbp1 = molecular target: AgAbp1
# How it was run: as §1
# AgBbc1 = molecular target: AgBbc1
# How it was run: as §1
# AgBem1-D1 = molecular target: AgBem1-D1
# How it was run: as §1
# AgBzz1-D1 = molecular target: AgBzz1-D1
# How it was run: as §1
# AgBzz1-D2 = molecular target: AgBzz1-D2
# How it was run: as §1
# AgCyk3 = molecular target: AgCyk3
# How it was run: as §1
# AgFus1 = molecular target: AgFus1
# How it was run: as §1
# AgHof1 = molecular target: AgHof1
# How it was run: as §1
# AgHse1 = molecular target: AgHse1
# How it was run: as §1
# AgLsb1 = molecular target: AgLsb1
# How it was run: as §1
# AgLsb4 = molecular target: AgLsb4
# How it was run: as §1
# AgMyo5 = molecular target: AgMyo5
# How it was run: as §1
# AgNbp2 = molecular target: AgNbp2
# How it was run: as §1
# AgRvs167 = molecular target: AgRvs167
# How it was run: as §1
# AgSho1 = molecular target: AgSho1
# How it was run: as §1
# AgSla1-D1-D2 = molecular target: AgSla1-D1-D2
# How it was run: as §1
# AgSla1-D3 = molecular target: AgSla1-D3
# How it was run: as §1
# CaAbp1-D1 = molecular target: CaAbp1-D1
# How it was run: as §1
# CaAbp1-D2 = molecular target: CaAbp1-D2
# How it was run: as §1
# CaBbc1 = molecular target: CaBbc1
# How it was run: as §1
# CaBem1-D1 = molecular target: CaBem1-D1
# How it was run: as §1
# CaBzz1-D1 = molecular target: CaBzz1-D1
# How it was run: as §1
# CaBzz1-D2 = molecular target: CaBzz1-D2
# How it was run: as §1
# CaCyk3 = molecular target: CaCyk3
# How it was run: as §1
# CaFus1 = molecular target: CaFus1
# How it was run: as §1
# CaHof1 = molecular target: CaHof1
# How it was run: as §1
# CaHse1 = molecular target: CaHse1
# How it was run: as §1
# CaLsb1 = molecular target: CaLsb1
# How it was run: as §1
# CaLsb4 = molecular target: CaLsb4
# How it was run: as §1
# CaMyo5 = molecular target: CaMyo5
# How it was run: as §1
binder,measurement,setting,value
B1,SPOT peptide array binding signal intensity,CaNbp2,571
same,SPOT peptide array binding signal intensity,CaRvs167,42.5
same,SPOT peptide array binding signal intensity,CaRvs167-3,4.75
same,SPOT peptide array binding signal intensity,CaSho1,668
same,SPOT peptide array binding signal intensity,CaSla1-D1-D2,152
same,SPOT peptide array binding signal intensity,CaSla1-D3,98.2
same,SPOT peptide array binding signal intensity,ScAbp1,23
same,SPOT peptide array binding signal intensity,ScBbc1,5.25
same,SPOT peptide array binding signal intensity,ScBem1-D1,48
same,SPOT peptide array binding signal intensity,ScBzz1-D1,15
same,SPOT peptide array binding signal intensity,ScBzz1-D2,21
same,SPOT peptide array binding signal intensity,ScCyk3,28.5
same,SPOT peptide array binding signal intensity,ScFus1,328
same,SPOT peptide array binding signal intensity,ScHof1,3
same,SPOT peptide array binding signal intensity,ScHse1,1080
same,SPOT peptide array binding signal intensity,ScLsb1,2
same,SPOT peptide array binding signal intensity,ScLsb2,≤ 0
same,SPOT peptide array binding signal intensity,ScLsb3,639
same,SPOT peptide array binding signal intensity,ScLsb4,92
same,SPOT peptide array binding signal intensity,ScMyo3,2.5
same,SPOT peptide array binding signal intensity,ScMyo5,4.5
same,SPOT peptide array binding signal intensity,ScNbp2,556
same,SPOT peptide array binding signal intensity,ScPex13,54.2
same,SPOT peptide array binding signal intensity,ScRvs167,71.7
same,SPOT peptide array binding signal intensity,ScSho1,1040
same,SPOT peptide array binding signal intensity,ScSla1-D1-D2,290
same,SPOT peptide array binding signal intensity,ScSla1-D3,58.2
same,SPOT peptide array binding signal intensity,SpAbp1-D1,85.5
same,SPOT peptide array binding signal intensity,SpBbc1,1
same,SPOT peptide array binding signal intensity,SpBzz1-D1,109
same,SPOT peptide array binding signal intensity,SpBzz1-D2,1
same,SPOT peptide array binding signal intensity,SpCyk3,8.5
same,SPOT peptide array binding signal intensity,SpHof1,239
same,SPOT peptide array binding signal intensity,SpHof1-2,18
same,SPOT peptide array binding signal intensity,SpHof1-3,327
same,SPOT peptide array binding signal intensity,SpHse1,458
same,SPOT peptide array binding signal intensity,SpLsb1,3.5
same,SPOT peptide array binding signal intensity,SpLsb4,816
same,SPOT peptide array binding signal intensity,SpMyo1,7
same,SPOT peptide array binding signal intensity,SpNbp2,484
same,SPOT peptide array binding signal intensity,SpPex13,26
same,SPOT peptide array binding signal intensity,SpRvs167,20
same,SPOT peptide array binding signal intensity,SpSla1-D1-D2,≤ 0
same,SPOT peptide array binding signal intensity,SpSla1-D3,19
B2,SPOT peptide array binding signal intensity,AgAbp1,7.5
same,SPOT peptide array binding signal intensity,AgBbc1,438
same,SPOT peptide array binding signal intensity,AgBem1-D1,19.5
same,SPOT peptide array binding signal intensity,AgBzz1-D1,57
same,SPOT peptide array binding signal intensity,AgBzz1-D2,8
same,SPOT peptide array binding signal intensity,AgCyk3,1
same,SPOT peptide array binding signal intensity,AgFus1,≤ 0
same,SPOT peptide array binding signal intensity,AgHof1,0.5
same,SPOT peptide array binding signal intensity,AgHse1,1.5
same,SPOT peptide array binding signal intensity,AgLsb1,6.5
same,SPOT peptide array binding signal intensity,AgLsb4,185
same,SPOT peptide array binding signal intensity,AgMyo5,≤ 0
same,SPOT peptide array binding signal intensity,AgNbp2,111
same,SPOT peptide array binding signal intensity,AgRvs167,34.2
same,SPOT peptide array binding signal intensity,AgSho1,≤ 0
same,SPOT peptide array binding signal intensity,AgSla1-D1-D2,3.5
same,SPOT peptide array binding signal intensity,AgSla1-D3,2
same,SPOT peptide array binding signal intensity,CaAbp1-D1,24.5
same,SPOT peptide array binding signal intensity,CaAbp1-D2,3
same,SPOT peptide array binding signal intensity,CaBbc1,657
same,SPOT peptide array binding signal intensity,CaBem1-D1,21
same,SPOT peptide array binding signal intensity,CaBzz1-D1,934
same,SPOT peptide array binding signal intensity,CaBzz1-D2,162
same,SPOT peptide array binding signal intensity,CaCyk3,21
same,SPOT peptide array binding signal intensity,CaFus1,45.5
same,SPOT peptide array binding signal intensity,CaHof1,17.5
same,SPOT peptide array binding signal intensity,CaHse1,3.5
same,SPOT peptide array binding signal intensity,CaLsb1,0.5
same,SPOT peptide array binding signal intensity,CaLsb4,939
same,SPOT peptide array binding signal intensity,CaMyo5,1.5
same,SPOT peptide array binding signal intensity,CaNbp2,39.5
same,SPOT peptide array binding signal intensity,CaRvs167,223
same,SPOT peptide array binding signal intensity,CaRvs167-3,6.25
same,SPOT peptide array binding signal intensity,CaSho1,3.5
same,SPOT peptide array binding signal intensity,CaSla1-D1-D2,242
same,SPOT peptide array binding signal intensity,CaSla1-D3,3.75
same,SPOT peptide array binding signal intensity,ScAbp1,3
same,SPOT peptide array binding signal intensity,ScBbc1,72.5
same,SPOT peptide array binding signal intensity,ScBem1-D1,2
same,SPOT peptide array binding signal intensity,ScBzz1-D1,36
same,SPOT peptide array binding signal intensity,ScBzz1-D2,24
same,SPOT peptide array binding signal intensity,ScCyk3,2
same,SPOT peptide array binding signal intensity,ScFus1,10
same,SPOT peptide array binding signal intensity,ScHof1,56.2
same,SPOT peptide array binding signal intensity,ScHse1,6
same,SPOT peptide array binding signal intensity,ScLsb1,49.2
same,SPOT peptide array binding signal intensity,ScLsb2,3.5
same,SPOT peptide array binding signal intensity,ScLsb3,1110
same,SPOT peptide array binding signal intensity,ScLsb4,394
same,SPOT peptide array binding signal intensity,ScMyo3,40.5
same,SPOT peptide array binding signal intensity,ScMyo5,22
same,SPOT peptide array binding signal intensity,ScNbp2,10.5
same,SPOT peptide array binding signal intensity,ScPex13,304
same,SPOT peptide array binding signal intensity,ScRvs167,966
same,SPOT peptide array binding signal intensity,ScSho1,45
same,SPOT peptide array binding signal intensity,ScSla1-D1-D2,565
same,SPOT peptide array binding signal intensity,ScSla1-D3,1.5
same,SPOT peptide array binding signal intensity,SpAbp1-D1,14.5
same,SPOT peptide array binding signal intensity,SpBbc1,1
same,SPOT peptide array binding signal intensity,SpBzz1-D1,208
same,SPOT peptide array binding signal intensity,SpBzz1-D2,6.5
same,SPOT peptide array binding signal intensity,SpCyk3,3
same,SPOT peptide array binding signal intensity,SpHof1,5.5
same,SPOT peptide array binding signal intensity,SpHof1-2,5.5
same,SPOT peptide array binding signal intensity,SpHof1-3,57.5
same,SPOT peptide array binding signal intensity,SpHse1,7.5
same,SPOT peptide array binding signal intensity,SpLsb1,69.5
same,SPOT peptide array binding signal intensity,SpLsb4,1170
same,SPOT peptide array binding signal intensity,SpMyo1,99.5
same,SPOT peptide array binding signal intensity,SpNbp2,29.5
same,SPOT peptide array binding signal intensity,SpPex13,2.5
same,SPOT peptide array binding signal intensity,SpRvs167,915
same,SPOT peptide array binding signal intensity,SpSla1-D1-D2,13
same,SPOT peptide array binding signal intensity,SpSla1-D3,≤ 0
